# What was measured:
# Test in all cases: DAPPL (digital affinity profiling via proximity ligation, sequencing); 10 mM Tris-HCl pH 7.5, 50 mM NaCl, 1 mM DTT, 4% glycerol, room temperature, 30 min; GST-TFs on glutathione beads, 16-mer random dsDNA library, 0.1% formaldehyde crosslink after washing; high values mean tight binding
# Details in all cases: protein: recombinant; tags: N-terminal GST; dsDNA, one strand shown
# ETV1 = ETV1 (Homo sapiens, UniProt P50549 1-477)
# Method in brief: (§1)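 Binding signal is given per hexamer as its read frequency for a factor divided by its frequency in the tag-only sample. GST-fused human transcription factors were expressed in yeast, captured on glutathione beads, barcoded with DNA and pooled with that sample, then incubated with 200 nmole of a 16-mer random double-stranded DNA library in Tris/NaCl/DTT/glycerol buffer for 30 min at room temperature. The pools were then washed, crosslinked, proximity-ligated, amplified by PCR and sequenced on an Illumina NextSeq500.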
# ERF = biological target: T1, ERF (Homo sapiens, UniProt P50548 1-548)
# T1 sequence: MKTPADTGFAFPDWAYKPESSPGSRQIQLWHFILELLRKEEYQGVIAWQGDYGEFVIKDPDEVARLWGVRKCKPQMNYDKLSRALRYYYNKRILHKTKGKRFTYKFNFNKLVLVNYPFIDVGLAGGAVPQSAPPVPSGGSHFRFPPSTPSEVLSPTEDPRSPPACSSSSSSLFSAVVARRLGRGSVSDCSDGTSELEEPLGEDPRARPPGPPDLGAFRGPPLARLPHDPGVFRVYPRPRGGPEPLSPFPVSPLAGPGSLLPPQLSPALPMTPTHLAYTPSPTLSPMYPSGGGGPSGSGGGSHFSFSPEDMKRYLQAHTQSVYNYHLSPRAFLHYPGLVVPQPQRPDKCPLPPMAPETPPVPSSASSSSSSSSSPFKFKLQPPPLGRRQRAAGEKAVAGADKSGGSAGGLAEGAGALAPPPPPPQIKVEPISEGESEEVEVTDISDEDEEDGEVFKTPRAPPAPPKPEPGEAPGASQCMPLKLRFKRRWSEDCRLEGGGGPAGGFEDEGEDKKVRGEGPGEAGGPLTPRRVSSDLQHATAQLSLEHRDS
# Method in brief: as §1
# ETV3L = biological target: T2, ETV3L (Homo sapiens, UniProt Q6ZN32 1-361)
# T2 sequence: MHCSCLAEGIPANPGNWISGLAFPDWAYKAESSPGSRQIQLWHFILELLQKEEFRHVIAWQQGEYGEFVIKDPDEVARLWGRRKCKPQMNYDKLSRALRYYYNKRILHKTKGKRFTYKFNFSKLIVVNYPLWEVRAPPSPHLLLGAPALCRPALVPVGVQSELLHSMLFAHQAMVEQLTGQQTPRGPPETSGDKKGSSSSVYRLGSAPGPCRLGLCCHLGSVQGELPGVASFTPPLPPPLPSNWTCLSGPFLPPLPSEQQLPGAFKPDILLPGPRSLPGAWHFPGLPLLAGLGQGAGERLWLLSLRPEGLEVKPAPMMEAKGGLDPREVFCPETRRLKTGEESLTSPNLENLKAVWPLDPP
# Method in brief: as §1
# ETS2 = biological target: T3, ETS2 (Homo sapiens, UniProt P15036 1-469)
# T3 sequence: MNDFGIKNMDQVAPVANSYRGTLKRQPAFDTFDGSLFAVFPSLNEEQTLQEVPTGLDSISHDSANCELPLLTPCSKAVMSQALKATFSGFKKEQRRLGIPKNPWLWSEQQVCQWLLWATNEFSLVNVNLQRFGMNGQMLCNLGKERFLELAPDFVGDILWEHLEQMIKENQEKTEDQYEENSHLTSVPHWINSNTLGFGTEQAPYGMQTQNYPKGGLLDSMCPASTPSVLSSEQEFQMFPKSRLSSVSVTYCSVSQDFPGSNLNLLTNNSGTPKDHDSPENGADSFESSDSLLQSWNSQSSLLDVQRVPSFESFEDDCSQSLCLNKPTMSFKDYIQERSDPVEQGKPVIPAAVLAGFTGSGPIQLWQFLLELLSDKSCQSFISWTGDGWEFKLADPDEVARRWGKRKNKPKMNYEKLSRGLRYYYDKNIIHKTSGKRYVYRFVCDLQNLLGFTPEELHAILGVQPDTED
# Method in brief: as §1
# SPDEF = biological target: T4, SPDEF (Homo sapiens, UniProt O95238 1-335)
# T4 sequence: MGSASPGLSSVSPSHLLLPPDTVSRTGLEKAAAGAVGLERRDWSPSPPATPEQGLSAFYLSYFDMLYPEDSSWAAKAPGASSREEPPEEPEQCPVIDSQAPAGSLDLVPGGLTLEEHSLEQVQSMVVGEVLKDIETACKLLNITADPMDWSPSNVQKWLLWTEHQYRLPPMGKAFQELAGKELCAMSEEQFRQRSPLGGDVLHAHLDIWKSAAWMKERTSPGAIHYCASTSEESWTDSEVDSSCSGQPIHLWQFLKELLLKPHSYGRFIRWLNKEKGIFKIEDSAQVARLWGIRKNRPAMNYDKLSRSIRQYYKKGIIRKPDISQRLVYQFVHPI
# Method in brief: as §1
# ETV7 = biological target: T5, ETV7 (Homo sapiens, UniProt Q9Y603 1-341)
# T5 sequence: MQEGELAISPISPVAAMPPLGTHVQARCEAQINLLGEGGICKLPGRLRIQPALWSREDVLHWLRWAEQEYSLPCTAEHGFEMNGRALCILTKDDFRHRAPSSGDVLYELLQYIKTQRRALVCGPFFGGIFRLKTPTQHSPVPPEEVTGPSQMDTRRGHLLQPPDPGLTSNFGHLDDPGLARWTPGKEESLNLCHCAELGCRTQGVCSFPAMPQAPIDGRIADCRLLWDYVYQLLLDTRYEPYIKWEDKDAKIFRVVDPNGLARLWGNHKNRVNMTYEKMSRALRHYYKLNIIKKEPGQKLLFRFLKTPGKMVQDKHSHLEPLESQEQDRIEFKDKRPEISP
# Method in brief: as §1
# ELF5 = biological target: T6, ELF5 (Homo sapiens, UniProt Q9UKW6-2 1-255)
# T6 sequence: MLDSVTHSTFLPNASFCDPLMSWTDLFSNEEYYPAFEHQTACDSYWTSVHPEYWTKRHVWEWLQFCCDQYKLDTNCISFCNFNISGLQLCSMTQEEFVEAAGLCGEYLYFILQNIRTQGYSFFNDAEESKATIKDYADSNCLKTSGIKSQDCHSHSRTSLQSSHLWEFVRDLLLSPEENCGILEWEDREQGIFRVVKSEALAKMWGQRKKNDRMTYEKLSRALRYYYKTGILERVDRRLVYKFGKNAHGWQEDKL
# Method in brief: as §1
# ETV3 = biological target: T7, ETV3 (Homo sapiens, UniProt P41162-2 1-143)
# T7 sequence: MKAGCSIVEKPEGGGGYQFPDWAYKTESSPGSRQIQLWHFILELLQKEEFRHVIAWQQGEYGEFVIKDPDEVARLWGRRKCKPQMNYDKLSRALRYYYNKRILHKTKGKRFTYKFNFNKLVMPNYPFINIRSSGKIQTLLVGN
# Method in brief: as §1
# ETV6 = ETV6 (Homo sapiens, UniProt P41212 1-452)
# ETV6, sequence (P41212 whole entry): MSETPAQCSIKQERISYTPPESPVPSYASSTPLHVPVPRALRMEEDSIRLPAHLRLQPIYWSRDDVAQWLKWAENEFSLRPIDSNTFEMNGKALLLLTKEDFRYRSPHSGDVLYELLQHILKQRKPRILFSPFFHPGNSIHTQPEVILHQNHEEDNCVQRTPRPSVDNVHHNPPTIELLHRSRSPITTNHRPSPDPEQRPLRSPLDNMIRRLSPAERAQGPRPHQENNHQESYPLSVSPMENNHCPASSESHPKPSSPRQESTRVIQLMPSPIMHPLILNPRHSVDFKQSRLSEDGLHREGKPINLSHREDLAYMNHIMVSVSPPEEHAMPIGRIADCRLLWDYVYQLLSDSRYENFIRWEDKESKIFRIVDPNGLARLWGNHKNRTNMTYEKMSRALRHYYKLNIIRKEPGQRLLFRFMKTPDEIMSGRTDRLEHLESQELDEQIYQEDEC
# Method in brief: as §1
# ETV1, sequence (P50549 whole entry, the tested form may be a part): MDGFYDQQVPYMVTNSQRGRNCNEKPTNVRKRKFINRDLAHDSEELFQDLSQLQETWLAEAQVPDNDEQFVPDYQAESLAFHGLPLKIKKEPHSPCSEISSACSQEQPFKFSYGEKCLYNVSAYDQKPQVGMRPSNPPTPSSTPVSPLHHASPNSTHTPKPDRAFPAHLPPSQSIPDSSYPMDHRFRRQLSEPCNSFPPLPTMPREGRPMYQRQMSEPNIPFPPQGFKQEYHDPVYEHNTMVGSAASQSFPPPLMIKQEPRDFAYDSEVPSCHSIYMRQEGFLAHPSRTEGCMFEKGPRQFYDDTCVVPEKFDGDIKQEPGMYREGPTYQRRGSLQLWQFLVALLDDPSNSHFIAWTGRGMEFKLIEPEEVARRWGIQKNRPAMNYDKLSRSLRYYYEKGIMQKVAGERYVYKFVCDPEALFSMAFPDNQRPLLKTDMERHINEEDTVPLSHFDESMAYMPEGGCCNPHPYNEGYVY
sequence,measurement,setting,value
TGGTAT,binding signal,ETV1,"1.37 fold enrichment (6-mer frequency, TF over GST control)"
same,binding signal,ERF,"1.34 fold enrichment (6-mer frequency, TF over GST control)"
same,binding signal,ETV3L,"1.37 fold enrichment (6-mer frequency, TF over GST control)"
same,binding signal,ETS2,"1.33 fold enrichment (6-mer frequency, TF over GST control)"
same,binding signal,SPDEF,"1.42 fold enrichment (6-mer frequency, TF over GST control)"
same,binding signal,ETV7,"1.35 fold enrichment (6-mer frequency, TF over GST control)"
same,binding signal,ELF5,"1.37 fold enrichment (6-mer frequency, TF over GST control)"
same,binding signal,ETV3,"1.28 fold enrichment (6-mer frequency, TF over GST control)"
same,binding signal,ETV6,"1.31 fold enrichment (6-mer frequency, TF over GST control)"

# From article PMC7862700, “An all-to-all approach to the identification of sequence-specific readers for epigenetic DNA modifications on cytosine”
